Screening data from PubChem BioAssay.
Shown are actives, neighbours in structure and some others; about 2.4% of the full set was active somewhere.
POLH inh: qHTS for Inhibitors of Polymerase Eta; Potency, µM (titrated, usually from 114 µM), without a hit: at the top dose activity change, negative = inhibition, hits mostly inhibitors; recombinant Pol eta, fluorescent DNA replication assay; AID 588591, 2011; actives 1.2% (n = 390,000); DNA polymerase eta (Homo sapiens), Q9Y253; also: % is scaled to controls: 0 for no effect and ±100 for the full control effect
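Pol eta at 10 nM preincubated with compounds 15 min at room temperature; reaction started with fluorescent substrate (50 nM final) and read kinetically at 0 and 10 min.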
WRN helicase inh: qHTS for Inhibitors of WRN Helicase; actives 0.46% (n = 360,000); WRN helicase unwinding, fluorescent forked duplex, kinetic; Potency, µM (top dose mostly 114 µM), for the others: at the top dose activity change, negative = inhibition, usual class: inhibitors; AID 651768, 2012; also: % is scaled to controls: 0 for no effect and ±100 for the full control effect; nearly all actives have a fitted effect of over 55% in size
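Fluorescence dequenching readout, ex 525 nm/em 598 nm, kinetic mode: forked duplex DNA (100 nM final) with adjacent fluorophore and quencher unwound by WRN (20 nM final) with 2 mM ATP. Compound preincubation 15 min, room temperature.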
Pol iota inh: qHTS for Inhibitors of Polymerase Iota | DNA polymerase iota (Homo sapiens), Q9UNA4 | Pol iota fluorescent replication assay, 10 min | Potency, µM (top dose mostly 115 µM), for inactives: top-dose activity, negative = inhibition, usual class: inhibitors | actives 1% (n = 390,000) | AID 588590, 2011
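Pol iota at 10 nM preincubated 15 min with compounds at room temperature; reaction started with fluorescent substrate, 50 nM final. Fluorescence read kinetically at 0 and 10 min; buffer-only wells as negative control.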
Pol beta inh: qHTS Assay for Inhibitors of DNA Polymerase Beta. P06746. Pol beta primer extension/strand displacement, fluorescence kinetic. Potency, µM (highest dose often 114 µM), without a hit: at the highest dose activity change, negative = inhibition, actives largely listed as inhibitors. actives 1.3% (n = 340,000). AID 485314, 2010; also: % is scaled to controls: 0 for no effect and ±100 for the full control effect
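Reaction started by 50 nM substrate onto compound-treated Pol beta (10 nM, 15 min preincubation, room temperature); plates read at 0 min and 10 min. Normalized concentration-effect data fitted by four-parameter Hill equation.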
POLK inh: qHTS for Inhibitors of Polymerase Kappa; DNA polymerase kappa (Homo sapiens), Q9UBT6; purified Pol kappa, fluorescent DNA synthesis assay, 10 min; Potency, µM (series often up to 107 µM), without a hit: top-dose activity, negative = inhibition, actives largely listed as inhibitors; actives 0.53% (n = 400,000); AID 588579, 2011; also: % is scaled to controls: 0 for no effect and ±100 for the full control effect
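Readout: fluorescence, taken kinetically at 0 and 10 min. Conditions: 10 nM Pol kappa, 15 min RT compound preincubation, 50 nM substrate final. Controls: enzyme-free buffer wells.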
FEN1 inh: qHTS Assay for the Inhibitors of Human Flap endonuclease 1 (FEN1). Recombinant FEN1 flap cleavage, fluorescence, 15 min. actives 0.35% (n = 390,000). Potency, µM (series often up to 114 µM), for the others: at the top dose activity change, negative = inhibition, hits mostly inhibitors. P39748; also: % is scaled to controls: 0 for no effect and ±100 for the full control effect; nearly all actives have a fitted effect of over 65% in size
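Read-out was taken twice, immediately and after 15 min, following addition of 50 nM substrate to 10 nM FEN1 that had sat with test compound for 15 min at room temperature. Curves came from a four-parameter Hill model.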
* = called active by the depositor; ? = inconclusive; nt = no result shown; [ ] = another dose, or the depositor's remark. Calls follow the shape of the dose curve; as a rule, active = well fitted curve in the direction sought with a large enough effect; inconclusive = small, poorly fitted or top-dose-only effect, or another doubt; inactive = no such curve, though single readings can be large; an effect the other way counts as inactive or inconclusive. Potency is read from the fitted curve at half-maximal effect.

SMILES	POLH inh	WRN helicase inh	Pol iota inh	Pol beta inh	POLK inh	FEN1 inh
COC(=O)c1ccc(N)cc1O	7%	-13%	2%	11%	-19%	0%
Cc1ccc(NC(=O)c2ccc(Cl)c(N3C(=O)C=CC3=O)c2)cc1	-3%	50µM*	2%	1%	-10%	-6%
O=c1c2ccccc2ncn1-c1ccc(Br)cc1[N+](=O)[O-]	-21%	4%	26%	-5%	0%	1%
Cc1nc(SCC(=O)NC(=O)NCc2ccco2)nc(C)c1C	-21%	-12%	?	18µM*	-14%	-7%
O=c1c(O)c(-c2ccc(O)cc2)oc2cc(O)cc(O)c12	25µM*	-16%	79µM*	nt	-30%	?
Cc1nc2oc3c(NCc4ccccc4)ncnc3c2c2c1COC(C)(C)C2	14µM*	-2%	19%	8%	-6%	-8%
CCOC(=O)/C=C/c1ccc2c(c1)S(=O)(=O)N(C1CCCC1)[C@H]2CC(=O)OCC	nt	nt	0%	nt	-7%	?
O=C(Nc1ccc2oc(-c3ccncc3)nc2c1)c1ccc([N+](=O)[O-])o1	?	-11%	?	?	-10%	7%
CCOc1ccccc1C(=O)N/N=C/c1ccoc1	-20%	6%[11.6 µM]	79µM*	20µM*	-28%	-12%
CCOc1ccccc1C1C2C(=O)N(c3ccccc3)C(=O)C2ON1c1ccccc1 (stereo not given)	-18%	-14%[57.1 µM]	56µM*	5%	-7%	2%
Cn1c(-c2ccccc2)c(/C=N/NC(=O)c2cccnc2)c2ccccc21	-18%	-17%	21%	56µM*	-26%	-35%
Cc1ccc(-c2nc(C)c(CCNC(=O)C(=O)Nc3cc(C)ccc3C)s2)cc1	-15%	nt	18%	3%	-7%[60.1 µM]	-1%
COc1ccc(NC(=O)c2cc(-c3ccco3)nc3ccccc23)cn1	20µM*	-15%[11.6 µM]	18µM*	nt	?	-34%
CCOC(=O)C1=C(C)NC(=O)NC1c1ccc(Br)o1 (stereo not given)	-12%	-3%	70%	2%	-1%	12%
O=C(Cn1c(O)c(/C=C2\C=Nc3ccc(Br)cc32)sc1=O)N1CCCC1	-16%	-16%	?	-3%	-16%	-14%
O=c1c(N2CCCCC2)csc2ccc(F)cc12	-19%	nt	24%	0%	-9%[60.1 µM]	2%
COc1ccccc1NC(=O)CSc1sc2c(O)cc(=O)[nH]c2c1C#N	20µM*	50µM*	2.8µM*	0.56µM*	50µM*	50µM*
CN(N=O)c1ccc2c(c1)Cc1ccccc1-2	nt	nt	21%	nt	6%	13%
CNc1ccc(Br)cc(C(=O)/C=C/c2ccc(Cl)cc2Cl)c1=O	50µM*	-10%[11.6 µM]	?	32µM*	-25%	-21%
O=C(/C=C/c1cnc2ccccc2n1)NC12CC3CC(CC(C3)C1)C2	3%	-14%	2%	56µM*	-17%	-1%
CCCn1nnc(NC(=S)NC(=O)/C=C/c2ccco2)n1	?	?	?	?	50µM*	?
CC(C)(C)NC(=O)Cc1ccc(S(=O)(=O)N2CCCC2)s1	14µM*	-3%[11.6 µM]	-7%	35µM*	-23%	-8%
COc1ccc2c(c1)oc(=O)c1ccccc12	-21%	6%	4%	0%	6%	-5%
